Results reported in the supplement of paper PMC7411054.
Structures can show the parent of a compound that is named as a salt.

Legend:
Conditions in all cases: treatment time: 24 h
A549-ACTB-RAB5A [1] = assay: lowest phenotypically active concentration; higher = less potent
Summary of the method: (§1)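 The reporter lines, fifteen in total and built by gene editing in A549, HepG2 and WPMY1 cells, used BFP for segmentation alongside GFP and RFP/FusionRed markers. Each was treated at 0.3, 1, 3 or 9 µM for 24 h in four wells and then imaged live, with live-cell features normalised to solvent control wells. Deviation meant ≥3 of 4 wells beyond the 95th percentile of control Euclidean distances; reproducibility meant a median replicate Pearson correlation above the 95th percentile of non-replicates. Only conditions meeting both were scored as phenotypically active.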

A549-GM130-SQSTM1 [2] = assay: as above
Summary of the method: as §1

A549-TUBA1B-RELA [3] = assay: as above
Summary of the method: as §1

WPMY1-GM130-SQSTM1 [4] = assay: as above
Summary of the method: as §1

A549-ACTB-RAB5A [5] = assay: phenotypically active (imaging signature differs from DMSO and reproducible) at any of 0.3-9 uM (binary (1 = active, 0 = inactive)); higher = active
Summary of the method: as §1

A549-CANX-COX4 = assay: as above
Summary of the method: as §1

A549-GM130-SQSTM1 [6] = assay: as above
Summary of the method: as §1

A549-TP53BP1-CLTA = assay: as above
Summary of the method: as §1

A549-TUBA1B-RELA [7] = assay: as above
Summary of the method: as §1

HepG2-ACTB-RAB5A [8] = assay: as above
Summary of the method: as §1

HepG2-CANX-COX4 = assay: as above
Summary of the method: as §1

HepG2-GM130-SQSTM1 = assay: as above
Summary of the method: as §1

HepG2-TP53BP1-CLTA = assay: as above
Summary of the method: as §1

HepG2-TUBA1B-RELA = assay: as above
Summary of the method: as §1

WPMY1-ACTB-RAB5A = assay: as above
Summary of the method: as §1

WPMY1-CANX-COX4 = assay: as above
Summary of the method: as §1

WPMY1-GM130-SQSTM1 [9] = assay: as above
Summary of the method: as §1

WPMY1-TP53BP1-CLTA = assay: as above
Summary of the method: as §1

WPMY1-TUBA1B-RELA = assay: as above
Summary of the method: as §1

HepG2-ACTB-RAB5A [10] = assay: lowest phenotypically active concentration; higher = less potent
Summary of the method: as §1

| Compound | lowest phenotypically active concentration (A549-ACTB-RAB5A [1]) | lowest phenotypically active concentration (A549-GM130-SQSTM1 [2]) | lowest phenotypically active concentration (A549-TUBA1B-RELA [3]) | lowest phenotypically active concentration (WPMY1-GM130-SQSTM1 [4]) | phenotypically active (A549-ACTB-RAB5A [5]) | phenotypically active (A549-CANX-COX4) | phenotypically active (A549-GM130-SQSTM1 [6]) | phenotypically active (A549-TP53BP1-CLTA) | phenotypically active (A549-TUBA1B-RELA [7]) | phenotypically active (HepG2-ACTB-RAB5A [8]) | phenotypically active (HepG2-CANX-COX4) | phenotypically active (HepG2-GM130-SQSTM1) | phenotypically active (HepG2-TP53BP1-CLTA) | phenotypically active (HepG2-TUBA1B-RELA) | phenotypically active (WPMY1-ACTB-RAB5A) | phenotypically active (WPMY1-CANX-COX4) | phenotypically active (WPMY1-GM130-SQSTM1 [9]) | phenotypically active (WPMY1-TP53BP1-CLTA) | phenotypically active (WPMY1-TUBA1B-RELA) | lowest phenotypically active concentration (HepG2-ACTB-RAB5A [10]) |
| --- | --- | --- | --- | --- | --- | --- | --- | --- | --- | --- | --- | --- | --- | --- | --- | --- | --- | --- | --- | --- |
| O=C(O)[C@@H]1[C@H]2C[C@H]3c4[nH]c5ccccc5c4CCN3C[C@@H]2CC[C@@H]1O [Yohimbinic acid monohydrate] | 9 µM | 3 µM | 9 µM | 9 µM | 1 (active) | 0 (inactive) | 1 (active) | 1 (active) | 1 (active) | 0 (inactive) | 0 (inactive) | 0 (inactive) | 0 (inactive) | 0 (inactive) | 1 (active) | 1 (active) | 1 (active) | 1 (active) | 1 (active) |  |
| Cc1ccc(NC(=O)c2cccc(N(C)C)c2)cc1NC(=O)c1ccc(O)cc1 | 3 µM | 3 µM | 3 µM |  | 1 (active) | 0 (inactive) | 1 (active) | 1 (active) | 1 (active) | 0 (inactive) | 0 (inactive) | 0 (inactive) | 0 (inactive) | 0 (inactive) | 1 (active) | 0 (inactive) | 0 (inactive) | 0 (inactive) | 0 (inactive) |  |
| COc1cc(C(C)=O)ccc1OCCCN1CCC(c2noc3cc(F)ccc23)CC1 [iloperidone] | 3 µM | 9 µM | 3 µM |  | 1 (active) | 0 (inactive) | 1 (active) | 0 (inactive) | 1 (active) | 0 (inactive) | 0 (inactive) | 0 (inactive) | 0 (inactive) | 0 (inactive) | 0 (inactive) | 0 (inactive) | 0 (inactive) | 0 (inactive) | 0 (inactive) |  |
| CCOP(=O)(OCC)C(=Cc1cc(C(C)(C)C)c(O)c(C(C)(C)C)c1)P(=O)(OCC)OCC | 9 µM | 9 µM |  |  | 1 (active) | 0 (inactive) | 1 (active) | 0 (inactive) | 0 (inactive) | 0 (inactive) | 0 (inactive) | 0 (inactive) | 0 (inactive) | 0 (inactive) | 0 (inactive) | 0 (inactive) | 0 (inactive) | 0 (inactive) | 0 (inactive) |  |
| CC#CC(=O)N1CCC[C@H]1c1nc(-c2ccc(C(=O)Nc3ccccn3)cc2)c2c(N)nccn12 [acalabrutinib] | 9 µM | 9 µM |  |  | 1 (active) | 0 (inactive) | 1 (active) | 0 (inactive) | 0 (inactive) | 0 (inactive) | 0 (inactive) | 0 (inactive) | 0 (inactive) | 0 (inactive) | 0 (inactive) | 0 (inactive) | 0 (inactive) | 0 (inactive) | 0 (inactive) |  |
| Cn1cc(CCn2cnc(-c3cnn(C)c3)c2-c2ccc(C#N)cc2)cn1 | 9 µM | 9 µM |  |  | 1 (active) | 0 (inactive) | 1 (active) | 0 (inactive) | 0 (inactive) | 0 (inactive) | 0 (inactive) | 0 (inactive) | 0 (inactive) | 0 (inactive) | 0 (inactive) | 0 (inactive) | 0 (inactive) | 0 (inactive) | 0 (inactive) |  |
| NC(=O)c1cccc(-c2cc(Nc3ccc(OC(F)(F)F)cc3)ncn2)c1 | 9 µM | 9 µM | 9 µM | 9 µM | 1 (active) | 0 (inactive) | 1 (active) | 1 (active) | 1 (active) | 0 (inactive) | 0 (inactive) | 1 (active) | 0 (inactive) | 0 (inactive) | 1 (active) | 0 (inactive) | 1 (active) | 1 (active) | 0 (inactive) |  |
| CC/C(=C(\CC)c1ccc(O)c(CN(CC)CC)c1)c1ccc(O)c(CN(CC)CC)c1 | ≤ 0.3 µM | ≤ 0.3 µM | ≤ 0.3 µM | 1 µM | 1 (active) | 0 (inactive) | 1 (active) | 1 (active) | 1 (active) | 1 (active) | 0 (inactive) | 1 (active) | 1 (active) | 1 (active) | 1 (active) | 1 (active) | 1 (active) | 1 (active) | 1 (active) | 1 µM |
| CCCS(=O)(=O)Nc1ccc(F)c(C(=O)c2c[nH]c3ncc(Cl)cc23)c1F | 3 µM | 9 µM | 9 µM | 9 µM | 1 (active) | 0 (inactive) | 1 (active) | 1 (active) | 1 (active) | 1 (active) | 1 (active) | 1 (active) | 1 (active) | 1 (active) | 0 (inactive) | 0 (inactive) | 1 (active) | 0 (inactive) | 0 (inactive) | 3 µM |
| CNCCC(Oc1ccc(C(F)(F)F)cc1)c1ccccc1 (stereo not given) [fluoxetine] | 3 µM | 9 µM | 3 µM | 9 µM | 1 (active) | 0 (inactive) | 1 (active) | 1 (active) | 1 (active) | 0 (inactive) | 0 (inactive) | 0 (inactive) | 1 (active) | 1 (active) | 0 (inactive) | 0 (inactive) | 1 (active) | 0 (inactive) | 0 (inactive) |  |
| COc1cc(N2CCC(N)CC2)ccc1Nc1ncc(Cl)c(-c2c[nH]c3ccccc23)n1 | 3 µM | ≤ 0.3 µM | 1 µM | 1 µM | 1 (active) | 0 (inactive) | 1 (active) | 1 (active) | 1 (active) | 1 (active) | 1 (active) | 1 (active) | 1 (active) | 1 (active) | 1 (active) | 1 (active) | 1 (active) | 1 (active) | 1 (active) | 3 µM |
| O=C(O)Cc1cccc(OCCCN(Cc2cccc(C(F)(F)F)c2Cl)CC(c2ccccc2)c2ccccc2)c1 [GW 3965 hydrochloride] | 9 µM |  |  |  | 1 (active) | 1 (active) | 0 (inactive) | 0 (inactive) | 0 (inactive) | 0 (inactive) | 1 (active) | 0 (inactive) | 0 (inactive) | 1 (active) | 0 (inactive) | 0 (inactive) | 0 (inactive) | 0 (inactive) | 0 (inactive) |  |
